Compounds with a hit are over-represented: about 2.9% of the library has one in this group of screens.
Mm-Cpn inhibitor: inhibitors of Methanococcus maripaludis chaperonin TRiC (MmCpn); purified Mm-Cpn ATPase, ADP Transcreener TR-FRET; Potency, µM (doses to about 76.9 µM), for the others: at the highest dose activity, negative = inhibition, hits mostly inhibitors; actives 0.031% (n = 330,000); active = well fitted inhibition curve with a large enough effect; inconclusive = small, poorly fitted or top-dose-only effect; also: potency is read from the fitted curve at half-maximal effect; % is scaled to controls: 0 for no effect and ±100 for the full control effect; nearly all actives have a fitted effect of over 80% in size
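Compound-treated chaperonin, 25 nM final, turns over 10 uM ATP at 37°C for 30 min following a 10 min preincubation; ADP generated competes with ADP-d2 for Eu-cryptate antibody, lowering FRET.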
TSG101-PTAP inh: blocks PTAP/TSG101 interaction to inhibit HIV-1 budding; Q99816; Fluorescence polarization, FITC-PTAP peptide / Tsg101 binding; Potency, µM (top dose mostly 115 µM), for inactives: at the top dose activity change, negative = inhibition, hits mostly inhibitors; 340,000 tested, under 10 active; active = well fitted inhibition curve with a large enough effect in the main read-out, with a control signal flat, not every such curve was filed as active; inconclusive = small, poorly fitted or top-dose-only effect, or effect the other way, or a change in a side signal; inactive = no such curve, though single readings can be large or run the other way; also: potency is read from the fitted curve at half-maximal effect; % of control where 0% means no effect
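Fluorescence anisotropy tracks displacement of a FITC-tagged PTAP peptide (50 nM) from the Tsg101 binding domain (10 uM), following a 20 min room-temperature incubation at pH 7.5.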
DRD3 antagonist: D3 dopamine receptor (human) antagonism | P35462 | actives 2.5% (n = 360,000) | AID 652054 | D3R cells, DiscoveRx beta-arrestin luminescence, antagonist mode; active compounds read low | max response, negative = inhibition, %; in the data active = max response below about -50%; inconclusive = no clear call, values can overlap the other calls; also: % is scaled to controls: 0 for no effect and ±100 for the full control effect
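Cells expressing the human receptor were seeded at 1500 cells/well, incubated overnight at 37 degrees C in 5% CO2, then exposed to library compounds with dopamine controls for 90 minutes at 37 degrees C before luminescent detection.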
Rango dissoc inh: inhibition of RanGTP-driven Rango-importin beta dissociation | Potency, µM (highest dose often 46.1 µM), inactives show top-dose activity change, negative = inhibition | AID 540253 | O95149+P62826 | actives 0.071% (n = 340,000) | Biochemical FRET Rango-importin beta, RanGTP-induced dissociation; also: potency is read from the fitted curve at half-maximal effect; % of control where 0% means no effect; nearly all actives have a fitted effect of over 45% in size
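Quantitative HTS using a FRET biosensor: 0.1 uM Rango, 0.25 uM importin beta, 0.6 uM Ran, 2 mM GTP, 0.2 uM RCC1 final, PBS with DTT, Tween-20 and BSA. Post-read taken 45 min after Ran addition.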
D3 ag: activates the human D3 dopamine receptor; D3R DiscoveRx beta-arrestin cells, luminescence, 90 min; P35462; actives 0.58% (n = 410,000); max activation, %; in the data active = max activation above about 30%; also: 0% is about no effect
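Cells at 1500/well, incubated overnight, then treated with pinned compounds (dopamine as control) for 90 min at 37 degrees C. DiscoveRx reagent added for 30 - 60 minutes at room temperature; luminescence read.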
Rango-impB inh: prevents formation of the Rango-importin beta complex. Q14974. Rango CFP/YFP FRET sensor + importin beta, 45 min. Potency, µM (top dose mostly 92.2 µM), for the others: at the top dose inhibition of complex formation. actives 0.031% (n = 340,000);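 also: potency is read from the fitted curve at half-maximal effect; 0% = DMSO wells and 100% = buffer wells lacking importin beta; nearly all actives have a fitted effect of over 15% in size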
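FRET biosensor (snurportin 1 IBB flanked by EYFP and cerulean), 50 nM, with compound 5 min, then 0.125 microM importin beta in PBS, 1 mM DTT, 0.02% Tween-20, 0.1% BSA. CFP/YFP ratio read after 45 min at room temperature; pre-read flags interference.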
Active calls of the source: *; ? = inconclusive; nt = not tested or not shown. Unless noted, calls follow the shape of the full dose curve.

SMILES	Mm-Cpn inhibitor	TSG101-PTAP inh	DRD3 antagonist	Rango dissoc inh	D3 ag	Rango-impB inh
O=C(CCN1CCc2ccccc2C1)Nc1ccc(F)c(F)c1	-0.2%	2.3%	-102.8*	1.5%	-18.0	5.8%
COc1ccccc1-c1cc(C(=O)NCc2cccs2)no1	-1.9%	-3.1%	?	1.7%	-8.5	-0.7%
Cc1nc2n(c(=O)c1CCN1CCC(c3noc4cc(F)ccc34)CC1)CCC[C@H]2O	nt	nt	nt	nt	-30.0	nt
CCCN(CCC)C(=O)Cn1c(SCc2cccc(F)c2)nc2cccnc21	nt	nt	nt	nt	3.8	nt
COC(=O)c1cccc(NC(=O)c2cccc(-n3cnnn3)c2)c1	nt	nt	-1.6	nt	-4.9	nt
O=C(CN1CCN(S(=O)(=O)c2ccc(Br)cc2)CC1)N/N=C/c1ccc(Cl)c([N+](=O)[O-])c1	0.4%	-7.1%	-70.2*	-11.1%	-9.4	0.9%
Cn1cnnc1SCC(=O)Nc1ccc(C#N)cc1	nt	nt	nt	nt	0.3	nt
Cc1cccc(-c2nc3scc(CCNS(=O)(=O)c4c(C)noc4C)n3n2)c1	nt	nt	nt	nt	-8.0	nt
COc1ccccc1N1CCN(CCN(C(=O)c2ccc(F)cc2)c2ccccn2)CC1	?	-0.3%	-116.0*	1.4%	-90.8	1.4%
O=C(c1ccco1)N1CCN(CC(O)COc2ccc3oc4ccccc4c3c2)CC1 (stereo unspecified)	-0.7%	-4.9%	14.6	0.9%	41.2*	0.0%
CCc1nc(C)c(-c2ccccc2)c(=O)[nH]1	1.1%	3.3%	-93.8*	-5.2%	-6.8	-6.0%
O=C1N[C@@H](Cc2ccccc2)COC(=O)[C@H](Cc2ccc(F)cc2)C/C=C\C[C@@H]1CC(=O)N(CCO)Cc1ccccc1	-4.5%	nt	-65.1*	3.8%	-25.0	-0.7%
CCCCC(c1nnnn1CC1CCCO1)N1CCN(c2cc(Cl)ccc2C)CC1 (stereo unspecified)	-4.6%	0.1%	-86.2*	-17.9%	-0.3	0.4%
O=C(CCN1C(=O)c2ccccc2C1=O)N1CCCCCC1	-0.3%	-0.5%	-50.6*	-14.5%	-2.6	-2.4%
COc1ccc(C(=O)CSC2=NS(=O)(=O)c3cc(Cl)ccc3N2)cc1	1.2%	-5.9%	-17.3	36.7%	-6.9	1.0%
Cc1cc(C)n(S(=O)(=O)c2ccc(C)c(C)c2)n1	-0.4%	-3.1%	6.4	-15.6%	-8.7	-1.2%
O=C(COCc1cc(-c2ccc(F)cc2)on1)Nc1cc(Cl)ccc1O	nt	nt	nt	nt	18.4	nt
Cc1ccc(N(CC(=O)Nc2ccc3c(c2)OCCO3)S(C)(=O)=O)cc1	2.8%	-3.8%	-89.2*	6.0%	-12.3	2.2%
Cc1cc(=O)oc2cc(NS(=O)(=O)c3ccccc3)ccc12	-8.7%	0.5%	11.5	16.4µM*	9.7	-11.0%
CCOc1ccc2nc(N(CCCN(C)C)C(=O)c3ccc4c(c3)CCCC4)sc2c1	0.0%	-1.8%	-84.3*	3.9%	-22.9	3.5%
C[C@@H]1C[C@@H]2OC(=O)[C@]3(C)[C@H]2[C@@H](OC3(C)O)[C@]2(C)C(=O)C=C[C@H]12 (stereo partly specified)	-2.4%	-8.4%	-53.2*	31.0%	-21.1	-0.2%
Cc1c(C)c2c(c(C)c1OC(=O)CCC(=O)OCCO)CC[C@@](C)(CCC[C@H](C)CCC[C@H](C)CCCC(C)C)O2	nt	nt	nt	nt	-18.2	nt
O=C(c1ccc(C(F)(F)F)cc1)C1CCCN(Cc2cccn2-c2ncccn2)C1 (stereo unspecified)	2.6%	-5.4%	-9.4	-5.6%	-3.8	4.2%
CCOc1cc(CN2CCCC(C(=O)c3cccc(C(F)(F)F)c3)C2)ccc1O (stereo unspecified)	3.2%	-1.8%	-70.0*	-24.9%	-16.2	3.9%
CCn1c(-c2nn(C)c(C)c2Cl)n[nH]c1=S	-0.9%	-3.4%	-8.6	3.3%	-4.5	1.1%
SMILES	Mm-Cpn inhibitor	TSG101-PTAP inh	DRD3 antagonist	Rango dissoc inh	D3 ag	Rango-impB inh
Cc1ccc(OCCCCn2cnc3ccccc32)c(C)c1	-1.5%	-0.1%	-57.0*	-3.0%	1.7	5.5%
Cc1csc(=O)n1CC(=O)OCC(=O)c1c(N)n(C)c(=O)n(C)c1=O	-1.3%	-5.2%	9.3	-11.1%	6.2	0.5%
COc1ccc(CC2(CO)CCN(CC3=Cc4cc(Cl)ccc4OC3)CC2)cc1	-1.4%	-0.5%	-75.4*	0.9%	-13.4	-1.5%
Fc1ccccc1COc1ccc(Br)cc1CNCc1cccnc1	1.9%	0.2%	?	-6.0%	-9.8	-0.8%
Cc1cccc(NC(=O)c2nc(S(C)(=O)=O)ncc2Cl)c1	nt	nt	nt	nt	-25.8	nt
COc1ccc(NS(=O)(=O)c2cccc(C(=O)N/N=C/c3cccs3)c2)cc1	0.3%	-1.6%	-52.3*	1.4%	-18.5	-1.1%

Source: PubChem (National Center for Advancing Translational Sciences (NCATS))
